# This is a sample that favours compounds with a hit; in the whole collection about 0.55% have one here.
# EPAC2 agonist = EPAC2 (human) agonism. Potency, µM (series often up to 154 µM), for the others: at the highest dose activation, hits mostly activators. Q8WZA2. AID 720711. EPAC2 activation, biochemical qHTS; response scale: 100% = 6.5 mM cAMP response. hit rate 0.079% among 360,000; also: nearly all actives have a fitted effect of over 50% in size
#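 Exchange assay: 100 nM EPAC2 with 250 nM Rap1B-BODIPY-GDP and 50 uM GDP. Fluorescence (ex 480/em 540 nm) read every 5 min for 30 min at room temperature. Data normalized to 6.5 mM cAMP as agonist control.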
# EPAC2 antagonist = blocks human EPAC2 exchange factor; EPAC2 GEF exchange of Rap1B-BODIPY-GDP, fluorescence; AID 720708; Q8WZA2; Potency, µM (doses to about 114 µM), without a hit: at the top dose activity, negative = inhibition, usual class: inhibitors; hit rate 0.18% among 360,000; also: % is scaled to controls: 0 for no effect and ±100 for the full control effect; nearly all actives have a fitted effect of over 45% in size
# EPAC1 ag = EPAC1 (human) agonism | O95398 | EPAC1 agonist qHTS, biochemical assay; response scale: 100% = response to 6.5 mM cAMP | Potency, µM (series often up to 154 µM), without a hit: top-dose activation, most hits filed as activators | hit rate 0.073% among 360,000; also: nearly all actives have a fitted effect of over 60% in size
# Target sequence (O95398 whole entry, looked up): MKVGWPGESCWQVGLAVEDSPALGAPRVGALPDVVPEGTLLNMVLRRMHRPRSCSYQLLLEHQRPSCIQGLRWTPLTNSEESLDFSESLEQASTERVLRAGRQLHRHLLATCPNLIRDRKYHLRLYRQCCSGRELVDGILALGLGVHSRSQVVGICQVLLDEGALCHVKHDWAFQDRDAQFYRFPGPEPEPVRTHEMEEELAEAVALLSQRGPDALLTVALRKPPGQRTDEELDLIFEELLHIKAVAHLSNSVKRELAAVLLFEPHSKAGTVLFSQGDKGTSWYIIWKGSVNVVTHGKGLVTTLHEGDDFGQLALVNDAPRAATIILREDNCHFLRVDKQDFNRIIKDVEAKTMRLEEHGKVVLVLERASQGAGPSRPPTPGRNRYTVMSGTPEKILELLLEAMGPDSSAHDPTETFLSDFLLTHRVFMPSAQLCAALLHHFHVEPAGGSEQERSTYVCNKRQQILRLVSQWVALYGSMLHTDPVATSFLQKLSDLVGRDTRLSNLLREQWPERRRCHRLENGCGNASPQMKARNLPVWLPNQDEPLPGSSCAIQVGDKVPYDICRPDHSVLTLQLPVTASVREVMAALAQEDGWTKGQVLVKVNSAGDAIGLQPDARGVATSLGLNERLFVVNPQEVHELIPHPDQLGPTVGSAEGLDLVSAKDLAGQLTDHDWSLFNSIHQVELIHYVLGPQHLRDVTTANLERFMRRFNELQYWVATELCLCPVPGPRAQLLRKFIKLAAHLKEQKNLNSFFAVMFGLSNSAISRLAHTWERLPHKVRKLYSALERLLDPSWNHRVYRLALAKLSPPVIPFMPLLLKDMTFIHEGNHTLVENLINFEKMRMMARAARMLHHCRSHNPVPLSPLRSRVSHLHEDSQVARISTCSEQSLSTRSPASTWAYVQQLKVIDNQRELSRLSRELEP
#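 EPAC1 100 nM, Rap1B–BODIPY-GDP 250 nM, unlabeled GDP 50 uM; compound titration; 5 min RT; kinetic read ex480/em540 at 5-min intervals ×30 min; data normalized to 6.5 mM cAMP agonist control.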
# GLP1R cytotox = cytotoxicity counter-screen for GLP-1 receptor inverse agonists; Potency, µM (doses to about 38.3 µM), for inactives: top-dose activity change, negative = inhibition, actives largely listed as inhibitors; hit rate 0.13% among 410,000; HEK293 cAMP-luciferase reporter cells, luminescence, 24 h;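 also: loss of luciferase light is scored as toxicity; % is scaled to controls: 0 for no effect and ±100 for the full control effect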
#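 Seeding density was 200 cells/uL; after overnight-length (12 h) culture, 23 nL compounds went on for 24 h at 37 °C. Readout used a luciferase detection reagent, luminescence taken after 12 min at room temperature.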
# USP1-UAF1 inh = inhibitors of human USP1/UAF1 deubiquitinase; hit rate 0.23% among 390,000; AID 743255; recombinant USP1/UAF1, Ub-Rhodamine cleavage fluorescence; O94782; Potency, µM (titrated, usually from 57.1 µM), without a hit: at the highest dose activity change, negative = inhibition, hits mostly inhibitors; also: % is scaled to controls: 0 for no effect and ±100 for the full control effect; nearly all actives have a fitted effect of over 60% in size
#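 Step one: compound is pinned into 1nM USP1/UAF1 in HEPES pH 7.8 buffer with TCEP. Step two: 15 min room-temperature incubation. Step three: Ub-Rho (150nM final) starts cleavage, tracked by fluorescence over six one-minute reads.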
# EPAC1 antagonist = blocks human EPAC1 exchange factor; hit rate 0.14% among 360,000; Potency, µM (highest dose often 115 µM), without a hit: at the top dose activity change, negative = inhibition, usual class: inhibitors; EPAC1 GEF assay, Rap1b-BODIPY-GDP exchange fluorescence;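 also: plate controls were vehicle for no effect and positive control for full effect; nearly all actives have a fitted effect of over 50% in size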
# * hit, by the source's call; i = inactive; ? = inconclusive; . = not tested or not shown. Calls follow the shape of the dose curve; as a rule, active = well fitted curve in the direction sought with a large enough effect; inconclusive = small, poorly fitted or top-dose-only effect, or another doubt; inactive = no such curve, though single readings can be large; an effect the other way counts as inactive or inconclusive. Potency is read from the fitted curve at half-maximal effect.
SMILES,EPAC2 agonist,EPAC2 antagonist,EPAC1 ag,GLP1R cytotox,USP1-UAF1 inh,EPAC1 antagonist
CN1/C(=C\C=C2/SC(=S)NC2=O)C(C)(C)c2ccccc21,63µM*,98%,63µM*,?,25µM*,49%
O=C(NC(=S)N1CCc2ccccc21)c1ccccc1Cl,16%,-3%,4%,?,-19%,-3%
CCOc1ccccc1Nc1ncnc2c1c(-c1ccccc1)cn2-c1ccc(OC)cc1,.,.,.,-6%,3%,.
C[C@@H]1CN([C@H](C)CO)S(=O)(=O)c2ccc(Br)cc2O[C@@H]1CN(C)Cc1ccc(-c2ccccc2)cc1,8%,0%,-10%,3%,25µM*,-3%
Cc1cn2c(=O)cc(COc3cccc(NC(=O)c4ccccc4Cl)c3)nc2s1,.,.,.,4%,-1%,.
Cc1ccc(S(=O)(=O)/N=C2/C=C(Sc3ncn[nH]3)C(=O)c3ccccc32)cc1,19%,20µM*,-6%,?,1µM*,45µM*
COc1ccc(OC)c(NC(=O)c2cc(S(=O)(=O)NCCc3ccc(Cl)cc3)ccc2F)c1,.,.,.,-2%,-23%,.
COc1cc2c(cc1OC)-c1cc3ccc(OC)c(OC)c3c[n+]1CC2,3%,-12%,-3%,0%,-20%,12%
Nc1ccc(-c2c3ccc(=O)cc-3oc3cc(O)ccc23)c(C(=O)O)c1,126µM*,199%,100µM*,17%,28µM*,160%
O=C(O)c1[nH]c2ccccc2c1C(c1ccccc1)c1c(C(=O)O)[nH]c2ccccc12,-4%,-9%,-10%,-20%,-23%,-23%
ON=C(c1ccccc1)c1ccc2c3c(cccc13)CC2,19%,14µM*,4%,-4%,-28%,6%
COc1ccc(/C=C2\N=C(SC)N(c3ccccc3OC)C2=O)cc1,15%,18µM*,-2%,-16%,-25%,6%
O=C(Nc1cc(S(=O)(=O)N2CCCCC2)ccc1Cl)c1ccccc1NS(=O)(=O)c1ccc(F)cc1,-10%,-17%,0%,?,-17%,50µM*
COc1ccc2cc3[n+](cc2c1O)CCc1cc2c(cc1-3)OCO2,19%,89µM*,0%,-11%,.,?
O=C(NCCc1ccccc1)c1ccc2nc(-c3ccco3)c(-c3ccco3)nc2c1,11%,-3%,16%,102%,-16%,?
O=C(Nc1ccccc1)c1cccnc1NCCc1ccccc1,6%,-19%,5%,-5%,-16%,-12%
Cc1cc(C)nc(-n2nc(C)cc2NC(=O)CN2CCc3ccccc3C2)n1,7%,8%,4%,5µM*,-27%,11%
CCOc1ccc(N2C(=O)/C(=C/c3ccccc3)N=C2SC)cc1,4%,1%,8%,-2%,-15%,-15%
O=C1C=C(Nc2ccccc2)C(=O)c2ccccc21,3%,-8%,0%,-9%,?,?
CCn1c2ccccc2c2nnc(N3CCN(c4ccc(F)cc4)CC3)nc21,.,.,.,14%,22%,.
O=C(c1ccco1)[C@@H]1[C@@H]2C(=O)N(c3ccc(Br)cc3)C(=O)[C@@H]2C2c3ccccc3C=CN21 (some centres undefined),-11%,-1%,0%,27%,16µM*,-13%
COc1ccccc1NS(=O)(=O)c1cccc(C(=O)NC2CCN(Cc3ccccc3)CC2)c1,14%,24%,-4%,-4%,-4%,8%
NC(=O)c1ccc(N=Cc2ccc([N+](=O)[O-])s2)cc1,9%,-14%,9%,?,10µM*,16%
CC1=CC2=C(C=O)C(=O)C(C)(O)C(O)C2=CO1 (centres undefined),-68%,50µM*,-64%,13%,-22%,?
CC(C)Oc1ccc(Br)cc1/C=N\NC(N)=S,7%,-15%,10%,2.5µM*,-2%,?
SMILES,EPAC2 agonist,EPAC2 antagonist,EPAC1 ag,GLP1R cytotox,USP1-UAF1 inh,EPAC1 antagonist
O=C(O)c1ccc(-n2c(/C=C\c3ccc(O)cc3)nc3ccccc3c2=O)cc1,.,.,.,6%,-22%,.
CCOC(=O)c1nn(-c2ccccc2C)c(=O)c2c(N)scc12,5%,-3%,-4%,3%,?,-29%
CCOc1ccc2nc(NC3=NC(c4ccc(OC)cc4)CC(=O)N3)nc(C)c2c1 (centres undefined),?,32µM*,?,?,?,50µM*
CCOC(=O)C1=C(C)N=c2s/c(=C\c3cccn3C)c(=O)n2C1c1cccc(OC)c1OC (centres undefined),112µM*,17%,22%,-1%,-16%,4%
Nc1ncnc(Sc2ncccn2)c1[N+](=O)[O-],1%,-7%,6%,11µM*,-8%,3%
Cc1ccc(S(=O)(=O)c2nc(-c3ccco3)oc2SC(C)C)cc1,13%,56µM*,11%,20%,?,-11%
O=C(C1CCCN(S(=O)(=O)c2cccs2)C1)N1CCN(c2ccccc2F)CC1 (centres undefined),.,.,.,2%,-26%,.
Cc1ccc2c(CC(=O)Nc3c(C(=O)c4ccc(F)cc4)oc4ccccc34)coc2c1C,.,.,.,16%,8%,.
N#CC(C(=O)NCCc1ccccc1)c1nc2ccccc2nc1N1CCCCC1 (centres undefined),14%,-17%,-1%,95%,6%,-15%
Cc1nn(C(=O)c2ccccc2F)c(C)c1S(=O)(=O)N1CCOCC1,.,.,.,-9%,-2%,.
O=C(NCc1ccc(OC(F)(F)F)cc1)c1cccc2c1C(=O)c1ccc(N3CCCCC3)cc1S2(=O)=O,100µM*,202%,-11%,5%,25µM*,22%
Cc1ccc2oc(C(=O)Nc3c(C(=O)c4ccc(C)c(F)c4)oc4ccccc34)cc(=O)c2c1,.,.,.,-1%,-16%,.
COCCCn1c(SCc2ccccc2F)nc2c(sc3ccccc32)c1=O,.,.,.,0%,-22%,.
Cc1cc(C)nc(NN2C(=O)/C(=C/c3ccccc3)SC2=S)n1,-4%,11%,-3%,1%,-15%,2%
O=C(NC1CCN(Cc2ccccc2)CC1)c1cccc(S(=O)(=O)Nc2ccc(F)cc2)c1,2%,-13%,-8%,11µM*,-5%,-3%
Cc1ccc(S(=O)c2ccc([N+](=O)[O-])c3nonc23)cc1 (centres undefined),29%,50µM*,8%,?,16µM*,?
CC(C)(C)C1CCc2nc(NC(=O)c3cccc(Cl)c3)sc2C1 (centres undefined),.,.,.,-14%,-1%,.
CC1=CCC[C@@H]2[C@@](C)(CC/C(C)=C/C(=O)O)[C@H](C)CC[C@@]12C,-9%,32µM*,-19%,3%,?,?
C=CCn1c(-c2csc(-c3ccccc3)n2)n[nH]c1=S,8%,4%,2%,11µM*,-6%,-3%
